Source: PubChem BioAssay (Tox21)
Inconclusive results are not listed. The source made the active and inactive calls. Unless noted, the call rests on the fitted dose curve; in most records, active means well fitted curve in the direction sought with a large enough effect in the repeat runs; inconclusive means weak or mixed curves; inactive means no such curve, though single readings can be large; an effect the other way counts as inactive or inconclusive.

Columns and labels:
[1] = qHTS assay for small molecule agonists of the p53 signaling pathway (AID 651631; calls by dose curve; further: nearly all actives have a fitted effect of over 15% in size)
Summary of the method: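 HCT-116 p53RE-bla reporter line, 16 h compound treatment at 37 °C, then fluorescence after 2 h with B/G FRET substrate.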

[2] = qHTS assay for small molecules that induce genotoxicity in human embryonic kidney cells expressing luciferase-tagged ATAD5 (AID 651632); further: nearly all actives have a fitted effect of over 15% in size
Summary of the method: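 DMSO vehicle served as the control. HEK293T reporter cells, 16 hr at 37C, then 30 min Amplite at room temperature; ATAD5 induction is measured as luciferase activity.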

[3] = qHTS assay for small molecule agonists of the p53 signaling pathway - cell viability (AID 651633; calls by dose curve;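 further: p53RE-bla HCT reporter cells with a stable beta-lactamase p53 reporter; series mostly up to about 83 µM; nearly all actives have a fitted effect of over 30% in size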)
Summary of the method: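 p53RE-bla cells, seeded at 4,000 per well and rested 5 h at 37 C/5% CO2, received compounds in DMSO for 16 h at 37 C. CellTiter-Glo was then added, and luminescence was read after 30 min at room temperature to gauge cytotoxicity.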

[4] = qHTS assay for small molecules that induce genotoxicity in human embryonic kidney cells expressing luciferase-tagged ATAD5 - cell viability (AID 651634; calls by dose curve; further: nearly all actives have a fitted effect of over 25% in size)
Summary of the method: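 Here HEK293T cells with the ATAD5 luciferase reporter are incubated with test compounds for 15.5 hr, and cytotoxicity is then gauged by measuring protease activity in live cells using fluorescence.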

[5] = qHTS assay for small molecule disruptors of the mitochondrial membrane potential - cell viability (AID 720634; calls by dose curve;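 further: human HepG2 liver cancer cells; series mostly up to about 83 µM; nearly all actives have a fitted effect of over 20% in size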)
Summary of the method: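 Viability of HepG2 cells is scored from ATP content by luminescence; cells are exposed to compound for 1 hr at 37 C and 5% CO2, then dosed with m-MPI dye before the CellTiter-Glo reagent.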

[6] = qHTS assay for small molecule disruptors of the mitochondrial membrane potential (AID 720635)
Summary of the method: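 HepG2 cells (2,000/well) attached overnight at 37C, then took compound for 1 hr at 37C, 5% CO2. Mito-MPS dye was added for 30 min; fluorescence was read at 490/535 nm (monomers) and 540/590 nm (aggregates).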

[7] = qHTS assay to test for compound auto fluorescence at 535 nm (green) in HepG2 cells (AID 720675)
[8] = qHTS assay to test for compound auto fluorescence at 460 nm (blue) in HEK293 cells (AID 720678)
Summary of the method: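 Blue read-out at excitation 405 nm and emission 460 nm follows overnight compound exposure of HEK293 cells at 37C in 5% CO2. Activity is given as auto fluorescence equivalency to triamterene.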

[9] = qHTS assay to test for compound auto fluorescence at 590 nm (red) in HEK293 cells (AID 720679)
Summary of the method: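 Red channel, Ex/Em 540/590nm; signal expressed as equivalency to Rose Bengal sodium. HEK293, 2,000 cells/well, 10% dialyzed FBS; 23 nL compound pinned after 4-5 hr attachment; overnight 37C/5% CO2 before reading.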

[10] = qHTS assay to test for compound auto fluorescence at 535 nm (green) in HEK293 cells (AID 720680)
[11] = qHTS assay to test for compound auto fluorescence at 535 nm (green) in HEK293 cell free culture (AID 720682)
Summary of the method: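 Steps: dispense DMEM/10% FBS into empty wells; pin in compound or DMSO; measure fluorescence at 485/535 nm. Values are fluorescein equivalents.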

[12] = qHTS assay to test for compound auto fluorescence at 590 nm (red) in HEK293 cell free culture (AID 720683)
Summary of the method: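 Tox21 10K library compounds were pinned into cell-free DMEM with 10% FBS and fluorescence was read at excitation 540 nm. Activity is expressed as Rose Bengal sodium equivalency.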

[13] = qHTS assay to test for compound auto fluorescence at 590 nm (red) in HepG2 cell free culture (AID 720684)
Summary of the method: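 Ex 540 / Em 590 nm read of compound in cell-free MEM (10% FBS). Rose Bengal sodium reference.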

[14] = qHTS assay to test for compound auto fluorescence at 460 nm (blue) in HepG2 cell free culture (AID 720685)
Summary of the method: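 Cell-free plates of MEM plus 10% FBS received 23 nL compound or DMSO vehicle; blue-channel (405/460 nm) intensity scored against triamterene as reference fluorophore.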

[15] = qHTS assay to test for compound auto fluorescence at 535 nm (green) in HepG2 cell free culture (AID 720686)
[16] = qHTS assay to test for compound auto fluorescence at 460 nm (blue) in HepG2 cells (AID 720687)
Summary of the method: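 Cells (2,000/well in MEM with 10% FBS) attached overnight at 37 C, then were exposed to compound or DMSO for 1 hr at 37 C, 5% CO2. Fluorescence read at Ex/Em 405/460 nm, expressed as triamterene-equivalent signal.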

[17] = qHTS assay to test for compound auto fluorescence at 460 nm (blue) in HEK293 cell free culture (AID 720681)
Summary of the method: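 Test compounds were pinned into cell-free culture medium (DMEM with 10% FBS) and fluorescence was read directly at Ex/Em 405/460 nm. Signals were expressed as fluorescence equivalents of triamterene, with DMSO vehicle as control.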

[18] = qHTS assay to test for compound auto fluorescence at 590 nm (red) in HepG2 cells (AID 720674)
Summary of the method: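 Compound auto-fluorescence is scored relative to Rose Bengal sodium, measured at 540/590 nm in live HepG2 cultures after 1 hr compound contact (37 C, 5% CO2).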

[19] = target: Glucocorticoid receptor (Homo sapiens) (UniProt P04150); assay: qHTS assay to identify small molecule agonists of the glucocorticoid receptor (GR) signaling pathway (AID 720691; active means well fitted activation curve with a large enough effect in the signal ratio in the repeat runs, not every such curve was filed as active; the % refers to the signal ratio)
Sequence of Glucocorticoid receptor (Homo sapiens) (P04150 whole entry, looked up): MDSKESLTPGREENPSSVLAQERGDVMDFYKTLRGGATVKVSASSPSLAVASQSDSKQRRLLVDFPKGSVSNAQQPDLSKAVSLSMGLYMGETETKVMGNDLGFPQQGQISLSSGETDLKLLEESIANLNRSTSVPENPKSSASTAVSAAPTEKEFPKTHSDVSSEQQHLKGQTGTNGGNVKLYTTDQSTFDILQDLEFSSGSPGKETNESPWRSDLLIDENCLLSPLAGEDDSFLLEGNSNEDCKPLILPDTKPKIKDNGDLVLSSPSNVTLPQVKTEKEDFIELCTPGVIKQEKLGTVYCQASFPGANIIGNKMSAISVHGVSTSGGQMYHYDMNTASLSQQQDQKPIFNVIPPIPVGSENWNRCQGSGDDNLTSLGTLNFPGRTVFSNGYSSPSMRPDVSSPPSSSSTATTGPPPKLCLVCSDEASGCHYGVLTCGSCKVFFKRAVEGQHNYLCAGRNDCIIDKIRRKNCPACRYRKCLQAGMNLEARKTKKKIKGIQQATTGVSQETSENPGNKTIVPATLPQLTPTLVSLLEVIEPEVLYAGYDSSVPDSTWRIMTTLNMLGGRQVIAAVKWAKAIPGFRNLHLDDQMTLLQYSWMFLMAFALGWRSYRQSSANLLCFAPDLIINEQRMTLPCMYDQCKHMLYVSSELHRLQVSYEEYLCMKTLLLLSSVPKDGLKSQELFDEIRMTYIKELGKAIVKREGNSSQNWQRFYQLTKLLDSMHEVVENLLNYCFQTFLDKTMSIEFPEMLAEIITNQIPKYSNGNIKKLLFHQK
Summary of the method: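 Compounds in DMSO, alongside positive controls, were added to GR-bla HeLa reporter cells and incubated 18 h at 37 C; GRE-driven beta-lactamase was detected by fluorescence after 2 h with FRET substrate at room temperature.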

[20] = target: Glucocorticoid receptor (Homo sapiens) (UniProt P04150); assay: qHTS assay to identify small molecule antagonists of the glucocorticoid receptor (GR) signaling pathway (AID 720692; active means well fitted inhibition curve with a large enough effect in the signal ratio in the repeat runs, not every such curve was filed as active; the % refers to the signal ratio)
Summary of the method: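 In a 1536-well cell format, compounds were added 4 h after seeding GR-bla HeLa cells, together with dexamethasone at 5 nM final; reporter activity was measured by FRET-substrate fluorescence following 18 h at 37 C.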

Measured: Potency

O=C(O)CNC(=O)c1ccc([N+](=O)[O-])cc1
not listed: [17] | [18] | [19] | [20]
inactive: all other assays above

O=c1n(CCO)c(=O)n(CCO)c(=O)n1CCO
not listed: [18] | [19] | [20]
inactive: all other assays above

O=C(O)Cc1ccc(CCNS(=O)(=O)c2ccc(Cl)cc2)cc1
not listed: [6]
inactive: all other assays above

CCOC(=O)C(=O)OCC
not listed: [17] | [18]
inactive: all other assays above

CCCCC/C=C\CCC=O
not listed: [6]
inactive: all other assays above

Nc1cc(=O)[nH]c(N)n1
not listed: [19] | [20]
inactive: all other assays above

COc1ccccc1OCC(O)CN1CCN(CC(=O)Nc2c(C)cccc2C)CC1 (configuration not stated)
not listed: [6]
inactive: all other assays above

Nc1c2c(nc3ccccc13)CCCC2O (configuration not stated)
not listed: [14] | [17]
inactive: all other assays above

C1CN(CCOCCN2CCOCC2)CCO1
not listed: [6] | [18]
inactive: all other assays above

CN1CCC(=C2c3ccccc3CC(=O)c3sccc32)CC1
not listed: [6]
inactive: all other assays above

COC(=O)c1ccc(C)cc1C1=NC(C)(C(C)C)C(=O)N1 (configuration not stated)
not listed: [6] | [14] | [17]
inactive: all other assays above

O=C(CCCN1CCN(c2ccccn2)CC1)c1ccc(F)cc1
not listed: [4] | [19] | [20]
inactive: all other assays above

Cc1ccc(Cl)cc1Cl
not listed: [6] | [17] | [18]
inactive: all other assays above

Nc1ccccc1S(=O)(=O)O
not listed: [4] | [6] | [19] | [20]
inactive: all other assays above

CCCc1cc(C(N)=S)ccn1
not listed: [4] | [14] | [17] | [18] | [20]
inactive: all other assays above

C[N+](C)(C)CCCCCC[N+](C)(C)C
not listed: [6] | [14] | [18] | [19] | [20]
inactive: all other assays above

NC(=O)c1ccc(N)cc1
not listed: [6]
inactive: all other assays above
